# Data taken from PubChem BioAssay (NCATS).
# Inconclusive results are not listed. The source made the active and inactive calls. Unless noted, calls come from the whole dose curve; as a rule, active = well fitted curve in the direction sought with a large enough effect; inconclusive = small, poorly fitted or top-dose-only effect, or another doubt; inactive = no such curve, though single readings can be large; an effect the other way counts as inactive or inconclusive.
# How the values were obtained:
# [1] = Quantitative High-Throughput drug screen in 47 multiple myeloma cell lines against the NCATS MIPE library collection: KMS34_JCRB cell viability assay (AID 1918985); note: nearly all actives have a fitted effect of over 40% in size; note: potency is the fitted concentration of half-maximal effect
# Summary of the method: (§1)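 500 cells/well; MIPE 4.0 drugs pin-transferred; 48 h, 37C, 5% CO2. CellTiter-Glo, 5 min RT, luminescence. Controls: DMSO 100%, media 0%.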
# [2] = Quantitative High-Throughput drug screen in 47 multiple myeloma cell lines against the NCATS MIPE library collection: OCIMY7_PLB cell viability assay (AID 1918987); note: potency is the fitted concentration of half-maximal effect; nearly all actives have a fitted effect of over 65% in size
# Summary of the method: as §1
# [3] = Quantitative High-Throughput drug screen in 47 multiple myeloma cell lines against the NCATS MIPE library collection: OCIMY5_PLB cell viability assay (AID 1918988); note: nearly all actives have a fitted effect of over 65% in size; note: potency is the fitted concentration of half-maximal effect
# Summary of the method: as §1
# [4] = Quantitative High-Throughput drug screen in 47 multiple myeloma cell lines against the NCATS MIPE library collection: SKMM1_PLB cell viability assay (AID 1919863); conditions: SKMM1 myeloma viability, CellTiter-Glo ATP, 48 h; viability: stronger effect = lower value; note: nearly all actives have a fitted effect of over 35% in size; note: potency is the fitted concentration of half-maximal effect
# Summary of the method: as §1
# [5] = Quantitative High-Throughput drug screen in 47 multiple myeloma cell lines against the NCATS MIPE library collection: XG1_PLB cell viability assay (AID 1919866); note: nearly all actives have a fitted effect of over 35% in size; note: potency is the fitted concentration of half-maximal effect
# Summary of the method: as §1
# [6] = Quantitative High-Throughput drug screen in 47 multiple myeloma cell lines against the NCATS MIPE library collection: VP6_DJ cell viability assay (AID 1919867); note: nearly all actives have a fitted effect of over 40% in size; note: potency is the fitted concentration of half-maximal effect
# Summary of the method: as §1
# [7] = Quantitative High-Throughput drug screen in 47 multiple myeloma cell lines against the NCATS MIPE library collection: UTMC2_PLB cell viability assay (AID 1919868); conditions: CellTiter-Glo ATP luminescence, 48 h; viability (% of DMSO control): at 45.8 µM (top of the series) unless noted; note: nearly all actives have a fitted effect of over 55% in size; note: potency is the fitted concentration of half-maximal effect
# Summary of the method: as §1
# [8] = Quantitative High-Throughput drug screen in 47 multiple myeloma cell lines against the NCATS MIPE library collection: PE2_PLB cell viability assay (AID 1919869); note: nearly all actives have a fitted effect of over 35% in size; note: potency is the fitted concentration of half-maximal effect
# Summary of the method: as §1
# [9] = Quantitative High-Throughput drug screen in 47 multiple myeloma cell lines against the NCATS MIPE library collection: PCM6_Riken cell viability assay (AID 1919870); note: nearly all actives have a fitted effect of over 30% in size; note: potency is the fitted concentration of half-maximal effect
# Summary of the method: as §1
# [10] = Quantitative High-Throughput drug screen in 47 multiple myeloma cell lines against the NCATS MIPE library collection: RPMI8226_ATCC cell viability assay (AID 1919871); note: nearly all actives have a fitted effect of over 30% in size; note: potency is the fitted concentration of half-maximal effect
# Summary of the method: as §1
# [11] = Quantitative High-Throughput drug screen in 47 multiple myeloma cell lines against the NCATS MIPE library collection: OPM2_DSMZ cell viability assay (AID 1919872); note: nearly all actives have a fitted effect of over 30% in size; note: potency is the fitted concentration of half-maximal effect
# Summary of the method: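 Myeloma cells (500 per well) were exposed to MIPE 4.0 compounds by pin transfer and incubated 48 hours at 37C, 5% CO2. Viability was read as ATP by CellTiter-Glo luminescence, normalised to DMSO (100%) and media-only (0%) wells.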
# [12] = Quantitative High-Throughput drug screen in 47 multiple myeloma cell lines against the NCATS MIPE library collection: KMS11_JCRBsus cell viability assay (AID 1919873); note: nearly all actives have a fitted effect of over 50% in size; note: potency is the fitted concentration of half-maximal effect
# Summary of the method: as §1
# [13] = Quantitative High-Throughput drug screen in 47 multiple myeloma cell lines against the NCATS MIPE library collection: KMS28BM_JCRB cell viability assay (AID 1919874); note: nearly all actives have a fitted effect of over 35% in size; note: potency is the fitted concentration of half-maximal effect
# Summary of the method: as §1
# [14] = qHTS drug screen for cell cycle checkpoint inhibitors in PARPi-resistant BRCA-mutant ovarian cancer cell lines. (AID 1963452; calls by dose curve); conditions: PEO1/OlaR viability, CellTiter-Glo luminescence, 96 h, stronger effect = lower value
# Summary of the method: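 PEO1, PEO4 and PEO1/OlaR ovarian cancer cells, 600 per well, exposed 96 h at 37C to a dilution series. Viability read by CellTiter-Glo luminescence, normalized to DMSO and empty wells; activity summarized as Z-AUC.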
# [15] = Quantitative High-Throughput drug screen in 47 multiple myeloma cell lines against the NCATS MIPE library collection: OPM1_PLB cell viability assay (AID 1918989); note: nearly all actives have a fitted effect of over 40% in size; note: potency is the fitted concentration of half-maximal effect
# Summary of the method: as §1
# [16] = qHTS for identification of novel therapeutic agents for treatment of microphthalmiaassociated transcription factor (MiT) renal cell carcinoma (RCC) (AID 1963991; calls by dose curve; note: potency is the fitted concentration of half-maximal effect); conditions: CellTiter-Glo, 48 h; for z-score: stronger effect = lower value; for Potency: active = Z-AUC below -0.8 in all three lines
# Summary of the method: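 Curves over 11 concentrations were fitted to CellTiter-Glo luminescence, scaled between empty wells (0%) and DMSO (100%) viability. Cells were UOK109, UOK124 and UOK145 TFE3-fusion RCC lines at 500/well, exposed 48 hours at 37 C.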
# [17] = qHTS profiling for inhibitors of Plasmodium falciparum proliferation (AID 504749);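 note: 0% = DMSO vehicle and full inhibition = artemisinin control; nearly all actives have a fitted effect of over 60% in size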; conditions: P. falciparum in erythrocytes, SYBR Green DNA, 72 h
# Summary of the method: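 SYBR Green fluorescence (ex 485 nm, em 535 nm) reports parasite DNA after 72 h compound exposure of infected red cells at 0.3% parasitemia, 2.5% hematocrit; signal normalized to 0.29 uM artemisinin and vehicle wells.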
# [18] = Quantitative High-Throughput drug screen in 47 multiple myeloma cell lines against the NCATS MIPE library collection: U266_ATCC cell viability assay (AID 1919864); note: nearly all actives have a fitted effect of over 35% in size; note: potency is the fitted concentration of half-maximal effect
# Summary of the method: as §1
# [19] = Quantitative High-Throughput drug screen in 47 multiple myeloma cell lines against the NCATS MIPE library collection: XG6_PLB cell viability assay (AID 1919865); note: nearly all actives have a fitted effect of over 40% in size; note: potency is the fitted concentration of half-maximal effect
# Summary of the method: as §1
# [20] = measured here: PEO1 parental Z-AUC
# [21] = TFE3-RCC UOK109 viability, measured here: UOK109 Z-AUC
# [22] = TFE3-RCC viability, measured here: UOK124 Z-AUC
# [23] = TFE3-RCC viability, measured here: UOK145 Z-AUC
# [24] = at 28.7 µM (top of the series), parasite line A
# [25] = at 28.7 µM (top of the series), parasite line B
smiles,measurement,setting,value
O=C(O)c1ccc2cc(-c3ccc(O)c(C45CC6CC(CC(C6)C4)C5)c3)ccc2c1,Potency,[1],13.2 µM (active)
same,Potency,[2],0.105 µM (active)
same,Potency,[3],2.96 µM (active)
same,Potency,[4],4.18 µM (active)
same,Potency,[5],0.526 µM (active)
same,Potency,[6],13.2 µM (active)
same,Potency,[7],0.264 µM (active)
same,Potency,[8],1.48 µM (active)
same,Potency,[9],16.6 µM (active)
same,Potency,[10],11.8 µM (active)
same,Potency,[11],23.5 µM (active)
same,Potency,[12],1.48 µM (active)
same,Potency,[13],1.32 µM (active)
same,Z-AUC,[14],-0.815 (inactive)
same,Z-AUC,[14]; [20],-1.55
same,Z-AUC,[14]; measured here: PEO4 Z-AUC,-1.16
O=c1[nH]c(=O)n(C2CCCO2)cc1F (stereo not given),Potency,[1],inactive
same,Potency,[3],42.9 µM (active)
same,Potency,[15],inactive
same,Potency,[6],inactive
same,Potency,[7],inactive
same,Potency,[8],inactive
same,Potency,[9],inactive
same,Potency,[10],inactive
same,Potency,[12],inactive
same,Z-AUC,[14],1.33 (inactive)
same,Z-AUC,[14]; [20],1.12
same,Z-AUC,[14]; measured here: PEO4 Z-AUC,0.998
same,z-score,[16]; [21],0.952
same,z-score,[16]; [22],1.45
same,z-score,[16]; [23],0.901
same,"activity, negative = inhibition",[17]; [24],8.19% (inactive)
same,"activity, negative = inhibition",[17]; [25],12.8% (inactive)
C[C@H]1C[C@@H]2[C@@H]([C@@H](O)C[C@@]3(C)[C@H]2CC[C@]3(O)C(=O)CO)[C@@]2(C)C=CC(=O)C=C12,Potency,[1],inactive
same,Potency,[15],inactive
same,viability,[4],112% (inactive)
same,Potency,[18],inactive
same,Potency,[5],inactive
same,Potency,[8],inactive
same,Potency,[11],inactive
same,Potency,[12],0.105 µM (active)
same,Potency,[13],inactive
same,z-score,[16]; [21],0.15
same,z-score,[16]; [22],0.208
same,z-score,[16]; [23],0.428
same,"activity, negative = inhibition","[17]; at 12.8 µM (top of the series), parasite line A",-0.344% (inactive)
same,"activity, negative = inhibition","[17]; at 12.8 µM (top of the series), parasite line B",-25.6% (inactive)
Cc1cn2cc(C(=O)N(C)CCO)cc(N[C@@H]3CCOc4cccc(C)c43)c2n1,Potency,[1],inactive
same,Potency,[3],inactive
same,Potency,[19],inactive
same,Potency,[5],inactive
same,Potency,[7],inactive
same,Potency,[8],inactive
same,Potency,[10],inactive
same,Potency,[12],inactive
same,Potency,[13],inactive
same,Z-AUC,[14],1.4 (inactive)
same,Z-AUC,[14]; [20],1.4
same,Z-AUC,[14]; measured here: PEO4 Z-AUC,1.61
C[C@@H](Oc1cc(-n2cnc3ccc(CN4CCN(C)CC4)cc32)sc1C(N)=O)c1ccccc1C(F)(F)F,Potency,[1],0.0418 µM (active)
same,Potency,[3],0.0469 µM (active)
same,Potency,[18],16.6 µM (active)
same,Potency,[5],0.0148 µM (active)
same,Potency,[6],18.7 µM (active)
same,Potency,[9],13.2 µM (active)
same,Potency,[11],0.059 µM (active)
same,Potency,[12],0.0235 µM (active)
same,Z-AUC,[14],-0.926 (inactive)
same,Z-AUC,[14]; [20],-1.54
same,Z-AUC,[14]; measured here: PEO4 Z-AUC,-1.51
same,Potency,[16]; TFE3-RCC UOK109 viability,6.62 µM (active)
same,z-score,[16]; [21],-0.886
same,z-score,[16]; [22],-1.58
same,z-score,[16]; [23],-1.64
COc1c(N2C[C@@H]3CCCN[C@H]3C2)c(F)cc2c(=O)c(C(=O)O)cn(C3CC3)c12,Potency,[1],9.35 µM (active)
same,Potency,[15],inactive
same,Potency,[18],inactive
same,Potency,[5],inactive
same,Potency,[8],inactive
same,Potency,[9],inactive
same,Potency,[10],inactive
same,Potency,[11],6.62 µM (active)
same,Potency,[12],inactive
same,Potency,[13],inactive
same,Z-AUC,[14],0.687 (inactive)
same,Z-AUC,[14]; [20],0.58
same,Z-AUC,[14]; measured here: PEO4 Z-AUC,1.15
same,z-score,[16]; [21],0.422
same,z-score,[16]; [22],1.3
same,z-score,[16]; [23],1.53
same,"activity, negative = inhibition",[17]; [24],-20.4% (inactive)
same,"activity, negative = inhibition",[17]; [25],-3.01% (inactive)
COC(=O)[C@]12CCC(C)(C)C[C@@H]1[C@@H]1C(=O)C=C3[C@@]4(C)C=C(C#N)C(=O)C(C)(C)[C@@H]4CC[C@@]3(C)[C@]1(C)CC2,Potency,[1],0.662 µM (active)
same,Potency,[3],0.209 µM (active)
same,Potency,[15],0.209 µM (active)
same,Potency,[4],0.469 µM (active)
same,Potency,[19],0.372 µM (active)
same,Potency,[5],0.166 µM (active)
same,Potency,[6],0.264 µM (active)
same,Potency,[7],0.372 µM (active)
same,Potency,[8],0.332 µM (active)
same,Potency,[10],0.526 µM (active)
same,Potency,[12],0.187 µM (active)
same,Potency,[13],0.264 µM (active)
same,Potency,[16]; TFE3-RCC UOK109 viability,1.18 µM (active)
same,z-score,[16]; [21],-1.73
same,z-score,[16]; [22],-1.69
same,z-score,[16]; [23],-1.96
Cc1ccc(S(=O)(=O)Nc2cc(Cl)ccc2C(=O)Nc2nc(-c3ccccc3)cs2)cc1,Potency,[1],20.9 µM (active)
same,Potency,[15],4.69 µM (active)
same,Potency,[4],16.6 µM (active)
same,Potency,[18],20.9 µM (active)
same,Potency,[6],6.62 µM (active)
same,Potency,[8],5.9 µM (active)
same,Potency,[10],16.6 µM (active)
same,Potency,[12],10.5 µM (active)
same,Z-AUC,[14],-0.703 (inactive)
same,Z-AUC,[14]; [20],-0.778
same,Z-AUC,[14]; measured here: PEO4 Z-AUC,-1.08
Nc1nc(-c2nn(Cc3ccccc3F)c3ncccc23)nc(N)c1N1CCOCC1,Potency,[1],inactive
same,Potency,[3],inactive
same,viability,[4],84.5% (inactive)
same,Potency,[13],inactive
same,Z-AUC,[14],-0.481 (inactive)
same,Z-AUC,[14]; [20],-0.352
same,Z-AUC,[14]; measured here: PEO4 Z-AUC,-0.594
CC(C)(C)c1cc(C(C)(C)C)c(NC(=O)c2c[nH]c3ccccc3c2=O)cc1O,Potency,[1],inactive
same,viability,[4],97.5% (inactive)
same,Potency,[18],inactive
same,Potency,[19],inactive
same,Potency,[7],inactive
same,Potency,[8],inactive
same,Potency,[9],inactive
same,Potency,[10],inactive
same,Potency,[11],inactive
same,Potency,[12],inactive
same,Potency,[13],inactive
same,Z-AUC,[14],1.31 (inactive)
same,Z-AUC,[14]; [20],1.35
same,Z-AUC,[14]; measured here: PEO4 Z-AUC,0.966
O=c1c2ccccc2nc2n1CCc1c-2[nH]c2ccccc12,Potency,[1],inactive
same,Potency,[2],18.7 µM (active)
same,Potency,[4],23.5 µM (active)
same,Potency,[18],inactive
same,Potency,[19],inactive
same,Potency,[7],inactive
same,Potency,[9],13.2 µM (active)
same,Potency,[10],inactive
COc1ccc(CC2SC(=O)NC2=O)cc1C(=O)NCc1ccc(C(F)(F)F)cc1 (stereo not given),Potency,[1],inactive
same,Potency,[3],inactive
same,Potency,[15],6.62 µM (active)
same,viability,[4],115% (inactive)
same,Potency,[9],7.43 µM (active)
same,Potency,[10],inactive
same,Potency,[13],inactive
N#CCNC(=O)c1ccc(-c2ccnc(Nc3ccc(N4CCOCC4)cc3)n2)cc1,Potency,[1],4.69 µM (active)
same,Potency,[2],5.26 µM (active)
same,Potency,[3],13.2 µM (active)
same,Potency,[18],18.7 µM (active)
same,Potency,[19],2.64 µM (active)
same,Potency,[5],5.26 µM (active)
same,Potency,[6],3.72 µM (active)
same,Potency,[8],2.96 µM (active)
same,Potency,[9],3.32 µM (active)
same,Potency,[10],16.6 µM (active)
same,Potency,[12],7.43 µM (active)
same,Potency,[13],7.43 µM (active)
same,Z-AUC,[14],-0.322 (inactive)
same,Z-AUC,[14]; [20],0.159
same,Z-AUC,[14]; measured here: PEO4 Z-AUC,0.613
